FMDV inh: High Throughput Screening for Foot and Mouth Disease Virus Antivirals. FMDV antiviral cell-based qHTS. Potency, µM (series often up to 57.9 µM), inactives show at the highest dose activity change, negative = inhibition, actives largely listed as inhibitors. hit rate 1.2% among 410,000; calls by dose curve; tested in HEK293T cells; further: read-out not given here; potency means the concentration at half of the fitted maximal effect; nearly all actives have a fitted effect of over 45% in size
HCV inhibitor: qHTS Assay for Inhibitors of Hepatitis C Virus (HCV). Huh7.5.1 HCVcc-Cre infection, luciferase reporter, 44 h. Potency, µM (top dose mostly 41.8 µM), without a hit: at the top dose activity change, negative = inhibition, usual class: inhibitors. hit rate 3.4% among 340,000. AID 651820, 2012; active means well fitted inhibition curve with a large enough effect; inconclusive means small, poorly fitted or top-dose-only effect, or another doubt; inactive means no such curve, though single readings can be large or run the other way; further: potency means the concentration at half of the fitted maximal effect
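A cell-based infection assay in which seeded cells (1,000 per well) receive test compound after 4 h, are inoculated with HCVcc-Cre at approximately 0.5 moi, and are incubated 44 h before luminescence detection.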
Lassa entry inh: qHTS for Inhibitors of binding or entry into cells for Lassa Virus; Lassa virus pseudotype entry inhibition, cell reporter; Potency, µM (top dose mostly 37.9 µM), for inactives: top-dose activity change, negative = inhibition, actives largely listed as inhibitors; hit rate 1.2% among 300,000; calls by dose curve; tested in HEK293 cells; further: potency means the concentration at half of the fitted maximal effect; nearly all actives have a fitted effect of over 50% in size
MARV entry inh: qHTS for inhibitors of binding or entry into cells for Marburg Virus; hit rate 1.8% among 300,000; Potency, µM (top dose mostly 37.8 µM), for the others: top-dose activity change, negative = inhibition, hits mostly inhibitors; Marburg virus pseudotyped entry inhibition, cell reporter; calls by dose curve; tested in HEK293 cells; further: potency means the concentration at half of the fitted maximal effect
HCMV inh: qHTS Assay for inhibitors of the human cytomegalovirus (HCMV). HFF cells, HCMV-luciferase reporter, 72 h; stronger effect = lower value. activity change, negative = inhibition, % at 57.5 µM. hit rate 4.5% among 410,000; in the data active means activity change below about -60%; inconclusive means no clear call, values can overlap the other calls; inactive means above about -39%
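Human foreskin fibroblasts infected with luciferase-reporter HCMV at MOI 1 PFU/cell, compounds at two doses. Luciferase measured 72 h post infection; normalized to buffer-only basal and Salinomycin (10uM) controls.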
Starred values were filed as active, the others as inactive; u = inconclusive; x = no result shown; + = active, no number; [ ] = remark or other dose. This is a sample that favours compounds with a hit; in the whole collection about 7.9% have one here. On the % scale 0 is the no-effect control and ±100 the full control effect.

SMILES	FMDV inh	HCV inhibitor	Lassa entry inh	MARV entry inh	HCMV inh
COc1cccc(NC(=O)CSc2nc3ccccc3nc2N2CCCC2)c1	3%	10µM*	x	x	u
O=C(Cn1cccc1C(=O)c1ccccc1)NCCCc1ccccc1	-4%	-11%	u	-22%[46.1 µM]	-33
CC(C)Cc1ccc(C(C)C(N)=Nc2ccc(O)cc2)cc1 (stereo unspecified)	-17%	u	u	u	-11
CC1CCC2(CC1)NC(=O)N(NC(=O)CCl)C2=O (stereo unspecified)	-3%	-7%	6%	-20%[46.1 µM]	-63*
CN1CCN(Cc2nc3ccccc3c(=O)n2Cc2nc(-c3ccc([N+](=O)[O-])cc3)cs2)CC1	-13%	u	u	u	u
Cc1c(-c2ccccc2)n(-c2ccccc2O)c2nc3c(c(=O)n(C)c(=O)n3C)n12	25µM*	x	u	u	-64*
CCN(c1ccccc1)S(=O)(=O)c1ccc(Cl)c(NC(=O)CN2CCCCCC2)c1	u	14µM*	u	u	u
c1ccc2c(c1)-c1nc3ccccc3cc1C2N1CCOCC1 (stereo unspecified)	5%	u	-14%	5%	45
CC(=O)c1c(-c2ccc(Cl)cc2)c2ccccc2[nH]c1=O	-15%	-17%	u	-11%[46.1 µM]	u
CCOc1ccc(NS(=O)(=O)c2ccc(C(=O)N(C)Cc3cccc(OC)c3OC)cc2)cc1	-20%	13µM*	u	u	-31
CCN1C(=O)CC(C(C)C)N(C2CCCC2)c2nc(Nc3ccc(C(=O)NC4CCN(C)CC4)cc3OC)ncc21 (stereo unspecified)	u	17%[8.37 µM]	x	x	x
C=C1C(=O)O[C@@H]2C[C@@H](C)[C@@H]3C=CC(=O)[C@@]3(C)[C@@H](OC(C)=O)[C@H]12	3.2µM*	2.8µM*	x	x	-99*
Cc1nc2cc(NC(=O)[C@@H]3C[C@@H](Sc4ccccn4)CN3Cc3ccc4c(c3)OCCO4)ccc2s1	4%	x	x	x	x
CC1(C(=O)NS(=O)(=O)c2cccc(C#N)c2)CCN1C(=O)C/C=C/c1ccccc1 (stereo unspecified)	4%	x	x	x	-25
CC/C(=N/Nc1cccc(Cl)c1)c1cnnc(SC)n1	-23%	u	u	3%	-15
CCCC(=O)NC(c1ccc(OC)cc1)c1c(O)ccc2ccccc12 (stereo unspecified)	-10%	u	u	u	27
COc1ccc(NC(=O)C2Cc3c(-c4ccc(Cl)cc4)ccnc3O2)cn1 (stereo unspecified)	u	x	x	x	-82*
CCN(CC)c1ccc(NC(=O)CSc2nc(C3CC3)nc3ccccc23)cc1C	-11%	u	u	4.5µM*	u
CCc1ccc2[nH]c(=O)c(CN(Cc3ccccc3)C(=O)Nc3ccccc3OC)cc2c1	-17%	2.5µM*	-20%	u	u
CCOc1ccccc1N(CC(=O)NC1CCCCC1)S(=O)(=O)c1ccc(C)cc1	15%	-13%	u	3.2µM*	-77*
Cc1csc(NC(=O)C2CCN(S(=O)(=O)c3cccs3)CC2)n1	u	u	-15%[46.1 µM]	u	u
CCCc1oc2ccc(NS(=O)(=O)c3ccc(OCC)cc3)cc2c1C(=O)OCC	33%	x	u	-23%[46.1 µM]	-65*
O=C(NCC(=O)N1CCN(Cc2ccccc2)CC1)c1cc(Cl)cc([N+](=O)[O-])c1	u	u	x	x	-86*
COc1cc2cc(CN(Cc3cccs3)C(=S)Nc3ccc(C)cc3)c(=O)[nH]c2cc1OC	0%	-32%	4.6µM*	u	-69*
O=C1c2cccc3cccc(c23)C(=O)C1(O)O	22µM*	-26%	-24%	u	-69*
SMILES	FMDV inh	HCV inhibitor	Lassa entry inh	MARV entry inh	HCMV inh
CCOC(=O)c1sc(NC(=O)CCSC)nc1C	30%	-8%	u	13%	-17
CCNc1c([N+](=O)[O-])c(=O)n(CC)c2ccccc12	24%	4%	-1%[46.1 µM]	1%[46.1 µM]	-17
COc1ccc2c(c1OC)C(=O)OC2N1C(=O)CC[C@H]1C(=O)Nc1ccc(F)cc1F (stereo partly specified)	-17%	0.56µM*	x	x	18
O=C(NCc1ccc2c(c1)CCN2C(=O)c1ccccc1)Nc1cccc(C(F)(F)F)c1	u	x	-1%[46.1 µM]	x	-97*
O=C(CCN1C(=O)C2C3C=CC(C3)C2C1=O)N1CCN(c2ccccn2)CC1 (stereo unspecified)	2%	-8%	-23%	1%	-9
Cc1c(C(=O)NCc2ccc(Cl)c(Cl)c2)sc(=O)n1Cc1ccc(S(C)(=O)=O)cc1	35µM*	x	x	x	-80*
CCCn1c(=O)c2ccccc2n2c(SCC(N)=O)nnc12	-13%	9%	28%[46.1 µM]	-1%[46.1 µM]	21
O=C(Nc1ccccc1F)c1coc(=O)c(Br)c1	-27%	31%	-8%	-19%[46.1 µM]	-7
COc1ccc(-c2nc3ccccc3n2Cc2ccc(C(C)C)cc2)cc1	-30%	x	0%[46.1 µM]	u	-73*
CC(=O)OCCCNc1cc(Sc2nc3ccccc3s2)c2nonc2c1[N+](=O)[O-]	u	-6%	4%	20%	x
C[N+]1(C)CC[C@H](OC(=O)[C@@](O)(c2ccccc2)C2CCCC2)C1	-9%	6%	x	x	0
Cc1cc2cc(CN(CC3CCCO3)C(=S)Nc3ccccc3)c(=O)[nH]c2cc1C (stereo unspecified)	-24%	u	7.1µM*	u	-82*
COc1cc(/C=N/n2c(-c3ccc4c(c3)NC(=O)CO4)csc2=Nc2cccc(C)c2)ccc1O	u	7.1µM*	23µM*	u	-96*
O=C(COc1ccc(F)cc1)Nc1ccc2nc(SCC(=O)N3CCCC3)sc2c1	u	x	22%[46.1 µM]	2%[46.1 µM]	-21
CN(CCOc1ccccc1)Cc1ccccc1	-14%	x	x	x	x
CC(C)=CCC12CC3[C@@H](O)C(C(=O)c4ccccc4)(C1=O)C(=O)C(CC=C(C)C)(C2=O)C3(C)C (stereo partly specified)	x	x	u	-26%[14.2 µM]	x
CCOC(=O)N1CCN(C(=O)c2ccc(N(C)S(=O)(=O)c3ccc(C)cc3)cc2)CC1	-21%	14µM*	x	x	-19
Cc1ccc(S(=O)(=O)NCC2COc3ccccc3O2)cc1 (stereo unspecified)	19%	0%	13%	19%	-26
CCCOc1ccc(C(F)(F)F)cc1NC(=O)CCc1c(C)noc1C	-21%	7.1µM*	x	x	0
CCOc1cc(/C=C/c2nc3cc(C)c(C)cc3s2)ccc1OCC(=O)N1CCOCC1	-13%	-6%	-12%	-19%	-21
CN(C)S(=O)(=O)N1CCN(CC(O)COc2ccc(-c3ccccc3)cc2)CC1 (stereo unspecified)	u	-22%	x	x	-31
Cc1nc(N)nc(N)c1/C=C/C(C)(C)c1ccc(Cl)cc1	u	u	u	u	-109*
Cc1ccc(Cl)cc1N1CCN(C(=O)C2CCN(S(=O)(=O)c3ccc4c(c3)oc(=O)n4C)CC2)CC1	u	x	-14%[46.1 µM]	x	+
CCOc1nc(-c2ccc(C)cc2)ccc1-c1noc(-c2ccccc2F)n1	-1%	x	-7%[46.1 µM]	u	0
